Results taken from PubChem BioAssay (NCATS).
Records with an inconclusive call do not appear. Where a call stands in place of a potency, no number is given. Activity calls are given as the source filed them. Calls come from the whole dose curve; as a rule, active = well fitted curve in the direction sought with a large enough effect; inconclusive = small, poorly fitted or top-dose-only effect, or another doubt; inactive = no such curve, though single readings can be large; an effect the other way counts as inactive or inconclusive.

Assay: qHTS of pediatric cancer cell lines to identify multiple opportunities for drug repurposing: Primary screen for Rh41 cells (AID 1347108);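 note: luminescence drop marks cytotoxic hits; nearly all actives have a fitted effect of over 70% in size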
Settings: Rh41 rhabdomyosarcoma viability, CellTiter-Glo luminescence, 48 h; series mostly up to 46 µM
How it was run: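 Primary screen of approved and investigational compounds on cells in growth media at 37 degrees C, 5% CO2. MIPE set at 11-point and NPC set at 8-point dilutions; viability scored by ATP-based luminescence at 48 hours.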

| Structure (SMILES) | Potency |
| --- | --- |
| COc1cc(OC)c(C(=O)CCCN2CCCC2)c(OC)c1 | inactive |
| CC1=C(C(=O)O)N2C(=O)[C@@H](NC(=O)[C@H](N)C3=CCC=CC3)[C@H]2SC1 | inactive |
| Nc1cc(C(Cl)=C(Cl)Cl)c(S(N)(=O)=O)cc1S(N)(=O)=O | inactive |
| Nc1ccc(S(N)(=O)=O)cc1 | inactive |
| Clc1ccc2c(N3CCN(CCCN4CCN(c5ccnc6cc(Cl)ccc56)CC4)CC3)ccnc2c1 | inactive |

Assay: qHTS of pediatric cancer cell lines to identify multiple opportunities for drug repurposing: Confirmatory screen for NB1643 cells (AID 1347109); note: nearly all actives have a fitted effect of over 45% in size; note: potency is the fitted concentration of half-maximal effect
Settings: NB1643 neuroblastoma cell viability; series mostly up to 45.9 µM
How it was run: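 Cells (500-1,000/well) in growth media were settled 5 h at 37 degrees C, then given compounds for 48 h. Viability was read as CellTiter-Glo luminescence. Primary runs used MIPE at 11 points (0.78 nM-46 µM) and NPC at 8 points (0.59 nM-46 µM); follow-ups used 11 points.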

| Structure (SMILES) | Potency |
| --- | --- |
| c1cnc2cc3c(cc2n1)C1CNCC3C1 | inactive |
| CCOc1cc(CC(=O)N[C@@H](CC(C)C)c2ccccc2N2CCCCC2)ccc1C(=O)O | inactive |
| Cc1cc(C2CCCCC2)n(O)c(=O)c1 | 14.7 µM (active) |
| Nc1ncn([C@H]2C[C@H](O)[C@@H](CO)O2)c(=O)n1 | inactive |
| CCN(CCO)CCCC(C)Nc1ccnc2cc(Cl)ccc12 (configuration not stated) | inactive |
| CCN(CC)C(=S)SSC(=S)N(CC)CC | 8.27 µM (active) |
| Cc1ccc(NC(=O)c2ccc(CN3CCN(C)CC3)cc2)cc1Nc1nccc(-c2cccnc2)n1 | inactive |
